In PubChem BioAssay (NCI):
About 79,000 compounds went through this panel and 15% of them were active in at least one assay; those are over-represented in the sample as a whole. Activity calls are given as the source filed them. No stated cut-off is given here; in the data, active means growth inhibition above about 70%; inactive means the rest.

Key:
[1] = NCI Yeast Anticancer Drug Screen. Data for the rad50 strain (AID 155);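 further: 0% = growth of vehicle-only cultures of the same strain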; conditions: S. cerevisiae rad50 strain growth inhibition; at 50.0 µM; stronger effect = higher value
Procedure, shortened: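 Yeast carrying a defined DNA repair defect were exposed to test compounds, and growth was compared with vehicle-treated controls to give percent inhibition.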

[2] = NCI Yeast Anticancer Drug Screen. Data for the mec2-1 strain (AID 157); conditions: S. cerevisiae mec2-1 strain, at 50.0 µM, stronger effect = higher value
Procedure, shortened: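 Yeast mec2-1 mutant treated with compound. Readout: growth inhibition vs vehicle controls.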

[3] = NCI Yeast Anticancer Drug Screen. Data for the sgs1 mgt1 strain (AID 161);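 further: 0% = growth of cultures given vehicle only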; conditions: S. cerevisiae sgs1 mgt1 strain, at 50.0 µM, stronger effect = higher value
Procedure, shortened: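 Genetically altered yeast, compound exposure, growth inhibition relative to vehicle.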

[4] = NCI Yeast Anticancer Drug Screen. Data for the cln2 rad14 strain (AID 165);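 further: 0% = growth equal to vehicle treated cultures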; conditions: S. cerevisiae cln2 rad14 strain, at 50.0 µM, stronger effect = higher value
Procedure, shortened: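 cln2 rad14 yeast strain; compound exposure; growth inhibition read vs vehicle controls.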

[5] = NCI Yeast Anticancer Drug Screen. Data for the bub3 strain (AID 167); conditions: S. cerevisiae bub3 mutant strain, at 50.0 µM, stronger effect = higher value
Procedure, shortened: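 Compounds were applied to a genetically altered yeast strain carrying a cell-cycle control defect. Growth inhibition was scored against vehicle-treated controls.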

[6] = NCI Yeast Anticancer Drug Screen. Data for the mlh1 rad18 strain (AID 175); conditions: S. cerevisiae mlh1 rad18 strain growth inhibition; at 50.0 µM; stronger effect = higher value
Procedure, shortened: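 Yeast w/ defined DNA-repair lesions; compound exposure; growth vs vehicle controls → % inhibition.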

Measured: growth inhibition

COn1c2ccccc2c2c1cc1ccccc1[n+]2[O-]
inactive: [1] -7.15% | [2] -5.95% | [3] -8.9% | [4] -52.5% | [5] -9.65% | [6] -13.4%

CN1C(=O)C(=O)n2c(cc3ccccc32)C1=O
inactive: [1] 1.15% | [2] 6.15% | [3] 7.25% | [4] 6.2% | [5] -0.25% | [6] -13.1%

CC(=O)c1cccc(NC(=O)Oc2ccc(Cl)cc2Cc2ccccc2)c1
active: [1] 99.1% | [4] 99.5% | [5] 99.4% | [6] 99%
inactive: [2] 50.2% | [3] 64.1%

CCCC1(C)COC(/C=C/c2ccccc2)OC1 (centres undefined)
inactive: [1] 6.85% | [2] -9.7% | [3] -8.3% | [4] -1.85% | [5] -8.2% | [6] 8.4%

CC(=O)CC(=O)Nc1ccc(C(=O)c2ccccc2)cc1
inactive: [1] 8.35% | [2] -41.3% | [3] -13% | [4] 1.5% | [5] 4.5% | [6] -22.2%

Cc1ccc2c(c1)[n+]([O-])c1c3ccccc3[nH]c1[n+]2[O-]
inactive: [1] 63.2% | [2] 23% | [3] 22.9% | [4] 25.7% | [5] 15.2% | [6] 26.4%

N#CC1CCCC[N-]1.[NH-]CC[N-]CC[NH-].[Pt+4] (centres undefined)
inactive: [1] 57.9% | [2] 17.2% | [3] 53.6% | [4] -10.1% | [5] 4.05% | [6] 43%

C=CCNC(=S)N1c2ccccc2NC(=O)CC1C (centres undefined)
inactive: [1] -45.8% | [2] -9.2% | [3] -20.4% | [4] 13.4% | [5] 13.1% | [6] -15.4%

S=c1nc[nH]c2nc(Cl)[nH]c12
inactive: [1] -5.45% | [2] -18.6% | [3] -21.6% | [4] -0.25% | [5] -26.6% | [6] 4%

CC(=O)OCC(OC(C)=O)C1(O)CCC2C3CCC4=CC(=O)CCC4(C)C3CCC21C (centres undefined)
active: [1] 98.4% | [2] 99% | [3] 98.5% | [4] 97.8% | [5] 98.3% | [6] 98.3%

C/C(=N\NC(=S)NCCCCNC(=S)N/N=C(\C)c1ccccn1)c1ccccc1
inactive: [1] -4.15% | [2] 36.1% | [3] 14.7% | [4] 3.65% | [5] 38.4% | [6] 13.9%

O=C(O)C1CC2CC(=O)C1C2 (centres undefined)
inactive: [1] 12.8% | [2] -5.45% | [3] -0.85% | [4] -9.75% | [5] 3.4% | [6] 9%

CC(=O)COC(C)=O
inactive: [1] 40.2% | [2] -15.6% | [3] 4.85% | [4] -5% | [5] 2.6% | [6] 12.6%

CC(N)C(=O)NC(C)P(=O)(O)O (centres undefined)
inactive: [1] 2.7% | [2] 1.4% | [3] -7.15% | [4] -73% | [5] 9.05% | [6] 8.2%

CC(=O)OCC1OC(Sc2nc3ncnc(N)c3[nH]2)C(OC(C)=O)C(OC(C)=O)C1OC(C)=O (centres undefined)
inactive: [1] -0.55% | [2] -1.3% | [3] -18.9% | [4] -3.5% | [5] 4.5% | [6] -3.4%

CC(NCCCNC(C)C(=O)O)C(=O)O (centres undefined)
inactive: [1] 21.8% | [2] 1.45% | [3] 26.8% | [4] 32.3% | [5] 11.1% | [6] 13.4%

CCOC(=O)c1ccc(NC(=O)Nc2cc(C(F)(F)F)ccc2Cl)cc1
active: [1] 89.2% | [3] 92.9% | [4] 92.2% | [5] 86.7% | [6] 94%
inactive: [2] 28.3%

Cc1nc(N)c2c(ncn2C2OC(CO)C(O)C2O)n1 (centres undefined)
inactive: [1] 9.35% | [2] 1.85% | [3] -5.3% | [4] -8.8% | [5] -9.15% | [6] 14.6%

COC(=O)C[C@](O)(CCCC(C)(C)O)C(=O)O[C@@H]1C(OC)=C[C@]23CCCN2CCc2cc4c(cc2[C@H]13)OCO4
inactive: [1] 51.2% | [2] 35.4% | [3] 43.2% | [4] 41% | [5] 43.3% | [6] 42.5%

O=[N+]([O-])c1ccc(S(=O)(=O)N(CCCBr)c2ccccc2)cc1
active: [3] 72.7% | [6] 74.3%
inactive: [1] 48.4% | [2] 42.6% | [4] 24.6% | [5] 44.5%

CCC(SC(C)=O)C(=O)O (centres undefined)
inactive: [1] 13% | [2] -16.1% | [3] 2.65% | [4] 14.4% | [5] -2.05% | [6] 9.5%

Nc1cccn2cnnc12
inactive: [1] 0.1% | [2] 15.9% | [3] -4.6% | [4] 17.4% | [5] 23.1% | [6] 19.4%

O=[N+]([O-])c1cnc(/C=[N+](\[O-])C2CCCCC2)n1CCO
inactive: [1] 3.7% | [2] 17.6% | [3] -0.3% | [4] 13.7% | [5] 16.6% | [6] 9.8%

Cc1ccc2c(c1)c1ccc3c(c1n2C)C(=O)C=CC3=O
inactive: [1] 3.25% | [2] 30.7% | [4] 2.55% | [5] 62.6%
active: [3] 74.8% | [6] 74%

Cc1cc(-c2cccc3ccccc23)c(C#N)c(=S)n1C1OC(CO)C(O)C(O)C1O (centres undefined)
inactive: [1] 14.1% | [2] 4.4% | [3] 47.4% | [4] 9.5% | [5] 15.8% | [6] 33.6%

CCO/C=N/c1oc(-c2ccccc2)nc1C#N
inactive: [1] 4.6% | [2] 4.95% | [3] -4.85% | [4] -38.1% | [5] -12.1% | [6] 1.1%

O=[N+]([O-])CC1=CCCCC1
inactive: [1] 30.6% | [2] 12.2% | [3] 25.9% | [4] 4.05% | [5] -5.05% | [6] 16.6%

CC(=O)CCC(CC=O)C(C)C (centres undefined)
inactive: [1] 3.35% | [2] 0% | [3] 7.6% | [4] -4.9% | [5] -3.65% | [6] 2.6%

Nc1cccc2ncccc12
inactive: [1] 0.6% | [2] -9.95% | [3] -13.5% | [4] -30% | [5] -1.95% | [6] -19.9%

Cc1ccc(-c2ccc(C)cc2)cc1
inactive: [1] -31.2% | [2] -38% | [3] -22.2% | [4] -11.1% | [5] -36.9% | [6] -11.1%

Cc1cc(=O)[nH]c2c(C)cccc12
inactive: [1] 4% | [2] 28.2% | [3] 11.8% | [4] -4.5% | [5] -0.4% | [6] 16.6%

O=C1CCC(=O)N1c1ccc([I+]c2ccc(N3C(=O)CCC3=O)cc2)cc1
inactive: [1] 32.5% | [2] 6.65% | [3] 12.7% | [4] 15.1% | [5] -0.8% | [6] 14.4%

O=c1oc2ccccc2c(O)c1C=NC(=S)c1ccncc1
inactive: [1] -30.6% | [2] -38.4% | [3] -27.9% | [4] 24.9% | [5] -11.3% | [6] -25.5%

Cn1nc(-c2cccc(-c3nn(C)c(=NCCO)s3)n2)sc1=NCCO
inactive: [1] -29.8% | [2] -25.4% | [3] -51% | [4] -6.7% | [5] -28.1% | [6] -40.6%

CCCCCCCCCCCCCCCCOc1ccc(N)cc1
inactive: [1] 11.7% | [2] 6.05% | [3] -16.3% | [4] -41.2% | [5] 19% | [6] 1.1%

O=C(O)Cc1ccc(-c2ccccc2)cc1
inactive: [1] 29.1% | [2] 23.6% | [3] 21.2% | [4] 6.45% | [5] 20.5% | [6] 25.4%

CC(=O)/C(=C\c1ccccc1F)C(=O)CCN(C)C
inactive: [1] 7.95% | [2] 6.55% | [3] 8.05% | [4] 12.2% | [5] 13.6% | [6] 28.3%

O=C(NC(CO)CO)c1ccc2cc(C(=O)N3CC(CCl)c4ccc([N+](=O)[O-])cc43)[nH]c2c1 (centres undefined)
inactive: [1] 42.6% | [2] -35.8% | [3] -22.4% | [4] -7.95% | [5] -36.1% | [6] -72.8%

Cc1ccc(S(=O)(=O)Oc2nc3nc4ccccc4nc3nc2OS(=O)(=O)c2ccc(C)cc2)cc1
inactive: [1] -3.5% | [2] -2% | [3] 3.7% | [4] -10.5% | [5] 3.5% | [6] -3.95%
